Bioassay records from PubChem BioAssay.
AID inh: blocks human AID cytidine deaminase activity; AID 1347428; 0.32% of 91,000 active; Q9GZX7; Potency, µM (series often up to 115 µM), most hits filed as inhibitors; AID deamination FRET fluorescence, UDG-coupled, 4 h; note: nearly all actives have a fitted effect of over 25% in size
Target sequence (Q9GZX7 whole entry, looked up): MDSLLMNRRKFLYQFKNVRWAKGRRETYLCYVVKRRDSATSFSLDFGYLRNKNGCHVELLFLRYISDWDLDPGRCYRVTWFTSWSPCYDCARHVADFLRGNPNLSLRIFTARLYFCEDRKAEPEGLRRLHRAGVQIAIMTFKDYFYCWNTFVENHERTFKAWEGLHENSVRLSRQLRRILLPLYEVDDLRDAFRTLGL
UDG counter: counter-screen for AID inhibitors: uracil-DNA glycosylase inhibition; Potency, µM (top dose mostly 115 µM), for inactives: at the top dose activity change, negative = inhibition, actives largely listed as inhibitors; 0.14% of 91,000 active; FRET deamination/UDG coupled assay, UDG read, 4 h; note: nearly all actives have a fitted effect of over 65% in size
An asterisk follows results filed as active; i = inactive; ? = inconclusive; [ ] = dose if it differs, or a comment. Most compounds without a hit are left out; they make up all but 0.4% or so of the library. Calls come from the whole dose curve; as a rule, active = well fitted curve in the direction sought with a large enough effect; inconclusive = small, poorly fitted or top-dose-only effect, or another doubt; inactive = no such curve, though single readings can be large; an effect the other way counts as inactive or inconclusive. % is set by controls: 0 for no effect and ±100 for the full control effect; potency is the fitted concentration of half-maximal effect.

SMILES	AID inh	UDG counter
C=C(C)C[C@H]1CC=C[C@H](CC(=C)C)[N+]1(C)C	i	3%
CC(C)C(=O)/C(C#N)=C\c1cccc(C#N)c1	i	-4%
CCn1cc2nc(SCc3cccc(C(F)(F)F)c3)n(CCc3ccccc3)c(=O)c2n1	?	-14%
COc1ccc2[nH]c(C)c(C(=O)CN3CCC(Cc4ccccc4)CC3)c2c1	i	89µM*
CCOc1ccc(C(=O)c2cn(CC(=O)Nc3ccc4c(c3)OCO4)c3ccc(OC)cc3c2=O)cc1	45µM*	-16%
CCCCN(CCCC)CC(O)Cn1cc(/C=C/C(=O)c2ccccc2)c2ccccc21 (stereo not given)	32µM*	-16%
CCOc1cc(CNc2ccc(O)cc2)cc(Br)c1OCc1ccccc1	i	-13%
O=c1[nH]nc(-c2ccc(N3CCCCC3)c([N+](=O)[O-])c2)c2ccccc12	i	-1%
Cc1ccc(C)c(OCc2ccc(-c3nc(C#N)c(N(C)C)o3)o2)c1	i	?
Cc1cc2oc(C(=O)NCC(c3cccs3)N(C)C)cc(=O)c2cc1C (stereo not given)	i	2%
Cc1ccc(Cl)cc1NC(=O)Nc1nnc(N(C)Cc2ccccc2)s1	i	89µM*
CCN(CC)S(=O)(=O)c1ccc(C)c(NC(=S)N(c2ccccc2)C(C)C)c1	i	9%
COc1cc(OC)c2[nH]c(C(=O)OC(C)C(=O)c3ccccc3)cc2c1 (stereo not given)	i	-15%
O=C(Nc1nonc1-c1ccc2c(c1)CCCC2)c1cc(=O)c2ccc(Br)cc2o1	20µM*	16%
Oc1ccc(/C=C/c2cc(-c3ccccc3)cc(-c3ccccc3)[o+]2)cc1	i	-4%
CCC1=Nc2cc(C(=O)NCc3ccccc3Cl)ccc2Sc2ccc(C)cc21	i	-6%
CC[N+](C)(CC)CCCOC(=O)C1(c2ccccc2)CCCC1	i	-5%
CCNc1ccc2c(cc1=O)[C@@H](NC(C)=O)CCc1cc(OC)c(OC)c(OC)c1-2	i	-8%
Cc1ccc(C(=O)Nc2ccc(S(=O)(=O)O)c3cc(S(=O)(=O)O)cc(S(=O)(=O)O)c23)cc1NC(=O)c1cccc(NC(=O)Nc2cccc(C(=O)Nc3cc(C(=O)Nc4ccc(S(=O)(=O)O)c5cc(S(=O)(=O)O)cc(S(=O)(=O)O)c45)ccc3C)c2)c1	7.1µM*	8%
CCCN(CCC)CC(O)Cn1cc(/C=C/C(=O)c2ccc(OCC)cc2)c2ccccc21 (stereo not given)	35µM*	-24%
O=C(Nc1ccccc1Sc1ccccc1)C1CCCC1	i	-9%
Cc1ccc(-c2cc(C(=O)NC3CC3)c3ccccc3n2)o1	i	-2%
COc1ccccc1Cn1cc(C(=O)c2ccc(Cl)cc2)c(=O)c2ccccc21	i	16%
CC(C)(C)c1ccc(C(=O)NCC(c2cccs2)S(=O)(=O)c2ccc(F)cc2)cc1 (stereo not given)	i	79µM*
CC(C)CCOc1ccc(C(=O)CCN(C)C)cc1	i	-18%
SMILES	AID inh	UDG counter
COc1cccc(C(=O)Oc2ccc(C3SCCS3)cc2OC)c1	i	-9%
COc1ccc2nc(/C(C#N)=C/c3ccccc3Sc3ccccc3)[nH]c2c1	i	-3%
O=C(COc1cccc(Cl)c1)NC1CCCN(c2ncccn2)C1 (stereo not given)	i	-7%
N#Cc1ccccc1OCc1csc(-c2ccccc2)n1	?	89µM*
Cn1nc(-c2ccc(N3CCOCC3)c(NC(=O)COc3ccccc3)c2)c2ccccc2c1=O	?	89µM*
Cc1cccc2c1N(Cc1ccc(OC(C)C)cc1)C(=O)C2=O	i	-8%
Cc1ccc(CSc2nnnn2-c2c(C)n(C)n(-c3ccccc3)c2=O)cc1	i	0%
CCOc1ccc(-n2c(C)nc3cc(C(=O)NCCC4=CCCCC4)ccc32)cc1	i	0%
Cc1cc2c(C(C)C)c(O)c(O)c(C=O)c2c(O)c1-c1c(C)cc2c(C(C)C)c(O)c(O)c(C=O)c2c1O	79µM*	-4%
Cc1ccc(S(=O)(=O)c2cn(C)c3cc(N4CCCC4)c(F)cc3c2=O)c(C)c1	i	3%
Nc1ccccc1C(=O)NCC(F)(F)F	i	-4%
Cc1ccc(NC(=O)COc2ncnc3ccc(Br)cc23)c([N+](=O)[O-])c1	i	-5%
COc1ccc2c(c1)Cc1sc(NC(=O)c3cccc(Cl)c3)nc1-2	i	-10%
Cc1cc(C)n(-c2nc3ccccc3nc2N2CCN(C(=O)c3ccccc3)CC2)n1	i	12%
Cc1cccc(CN2CCC(CNc3ncnc4onc(-c5ccc(Cl)cc5)c34)CC2)c1	20µM*	-22%
CCCCCn1nc(C(=O)N2CCSCC2)c2ccccc2c1=O	i	1%
CCCCC(=O)Nc1oc2c(C)cccc2c(=O)c1-c1ccccc1	i	79µM*
CCCC1CCC(c2ccc(C(=O)Oc3cncc(Cl)c3)cc2)CC1 (stereo not given)	i	2%
COc1ccc(S(=O)(=O)N2CCn3cccc3C2c2cccs2)cc1C (stereo not given)	i	11%
CCC1=Nc2cc(C(=O)N3CCC(C)CC3)ccc2Sc2ccc(C)cc21	32µM*	-13%
Cc1cc(=O)oc2cc(OCC(=O)N(C)Cc3cccs3)c(Cl)cc12	i	-2%
Cc1ccc(CC(=O)N(Cc2nc(-c3ccccc3)no2)C2CCCCC2)cc1	i	79µM*
COc1cccc(-c2nn(C)c3sc(C(=O)NCc4ccc(C)cc4)cc23)c1	?	89µM*
Cc1ccc2nc(Cl)c3cc(C(=O)N4CCCCC4C)sc3c2c1 (stereo not given)	?	-4%
Cc1ccc(NC(=O)Nc2nnc(N(C)Cc3ccccc3)s2)c(C)c1	i	-10%
SMILES	AID inh	UDG counter
CC1=C(c2ccc(C)c(C)c2)S(=O)(=O)NC1=NC(C)C12CC3CC(CC(C3)C1)C2 (stereo not given)	i	0%
Cc1ccc2nc(/C(C#N)=C\c3ccc(-c4cc(C(=O)O)cc(C(=O)O)c4)o3)[nH]c2c1	i	-15%
CC(C)(C)c1ccc(C(=O)NCC(c2cccs2)S(=O)(=O)c2cccs2)cc1 (stereo not given)	?	-4%
Cc1cccc(N2CCN(C(=O)c3cc4c(=O)n(C)c5ccccc5c4s3)CC2C)c1 (stereo not given)	i	-10%
CCOC(=O)c1cccc(NC(=O)c2oc3c(c2C)-c2nn(CC)cc2CC3)c1	40µM*	?
CCOC(=O)c1ccc(NC(=O)COC(=O)c2cn(CC)c3nc(C)ccc3c2=O)cc1	i	0%
Cc1cc(C)cc(CCCCCCCCCCCC(=O)O)c1	79µM*	-3%
CC(=O)O[C@H]1C[C@@H]2CC[C@@H]3[C@H](CC[C@@]4(C)[C@H]3C[C@H]([N+]3(C)CCCCC3)[C@@H]4OC(C)=O)[C@@]2(C)C[C@@H]1[N+]1(C)CCCCC1	22µM*	-8%
COc1ccc(N2CCN(C(=O)Cn3ncc4c3-c3cc(C)ccc3OC4)CC2)cc1	i	-16%
CC(C)c1ccc(NC(=O)COC(=O)/C=C/c2cccc3cccnc23)cc1	i	6%
O=S(=O)(Nc1nc2ccccc2nc1Nc1ccc(F)cc1)c1cccs1	i	3%
Cc1ccc(Nc2nc(NC3CCCC3)nc3c2cnn3-c2ccccc2)cc1	i	-5%
O=C(CC1N=C2c3ccccc3N=C(SCc3ccccc3Cl)N2C1=O)NC1CCCCC1 (stereo not given)	i	89µM*
Cc1ccc(C)c(N2CCN(C(=O)c3cc4ccc5cccnc5c4[nH]3)CC2)c1	?	0%
O=C(CCc1nc(-c2ccccn2)no1)NCc1ccc(-n2cncn2)nc1	i	11%
O=C(CC1N=C2c3ccccc3N=C(SCc3ccccc3F)N2C1=O)NCCc1ccccc1 (stereo not given)	35µM*	?
